In PubChem BioAssay (NCATS):
Records with an inconclusive call do not appear. Where a call stands in place of a potency, no number is given. Activity calls are given as the source filed them. The call rests on the fitted dose curve; in most records, active means well fitted curve in the direction sought with a large enough effect; inconclusive means small, poorly fitted or top-dose-only effect, or another doubt; inactive means no such curve, though single readings can be large; an effect the other way counts as inactive or inconclusive.

Assays:
[1] = qHTS to identify inhibitors of the type 1 interferon - major histocompatibility complex class I in skeletal muscle: primary screen against the NCATS LOPAC collection (AID 1347405); settings: iHSKM muscle cells, IFN-b-induced MHC-I HiBiT luminescence, 24 h; series mostly up to 45.9 µM;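 further: human myoblasts with HiBiT tag on endogenous HLA-B stimulated by IFN-beta; lytic HiBiT luminescence reporting HLA-B protein level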
Summary of the method: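 HLA-B HiBiT myoblasts, IFN-b 4 ng/ml, dexamethasone-free medium; compounds 7-pt 1:4.3 titration, top 46 uM final; 24 h at 37 C; Nano-Glo HiBiT lytic reagent, 10 min RT, luminescence.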

[2] = qHTS for inhibitors of adenylyl cyclases using a fission yeast platform: a pilot screen against the NCATS LOPAC library (AID 1347410); settings: S. pombe CHP2027, fbp1-GFP fluorescence, 18 h, yeast expressing mammalian AC9 and human GNAS; series mostly up to 57.5 µM
Summary of the method: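 Read-out: fbp1-GFP fluorescence by laser scanning cytometry (488 nm laser), a gain of signal when AC/cAMP-PKA signalling is inhibited. Strain CHP2027 expressing AC9, GNAS and PDE4D2; compounds at up to 57 µM; 18 h, 30C.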

[3] = Validation qHTS assay for inhibitors of Activation Induced Cytidine Deaminase (AID): UDG Counterscreen signal (AID 1347427); settings: biochemical UDG counterscreen, fluorescence signal; series mostly up to 115 µM
Summary of the method: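 Fluorescence at 560 nm excitation, 665 nm emission reports UDG signal after 250 mM NaOH (2x) addition and 30 min. Enzymes (AID 1 uM, UDG 2 U/mL, at 4/3x) preincubated 10 min with compound, then 4 h with 4x 250 nM DJC20/DJC23 substrate at room temperature.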

[4] = Primary qHTS for inhibitors of La Crosse Virus (LACV) - induced cell death in SH-SY5Y cells (AID 1508616); settings: SH-SY5Y LACV cytopathicity rescue, ATP luminescence, 6 d; series mostly up to 9.63 µM;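 further: top concentration of the series differs between compounds; higher means more rescue of cells from virus-induced death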
Summary of the method: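 Cytopathicity rescue screen: compounds pinned onto SH-SY5Y cells, which are then infected with LACV (MOI 0.01) and held 6 days at 37C. Percent activity is scaled between infected DMSO control and uninfected DMSO control.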

[5] = target: Single-stranded DNA cytosine deaminase (Homo sapiens) (UniProt Q9GZX7); experiment: Validation qHTS assay for inhibitors of Activation Induced Cytidine Deaminase (AID): AID signal (AID 1347429); settings: Recombinant AID, FRET ssDNA deamination with UDG, fluorescence; series mostly up to 115 µM; further: potency means the concentration at half of the fitted maximal effect
Summary of the method: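 AID+UDG coupled FRET deamination; cpds up to 114 uM final; DJC20/DJC23 substrate, 4 hr RT; NaOH stop, 30 min RT; read Ex 540/Em 590.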

[6] = qHTS to identify inhibitors of the type 1 interferon - major histocompatibility complex class I in skeletal muscle: primary screen against the NCATS Mechanism Interrogation Plate v5.0 (MIPE) Libary (AID 1347411); settings: iHSKM cells + IFN-b, HiBiT-tagged MHC-I luminescence, 24 h; series mostly up to 45.8 µM; further: nearly all actives have a fitted effect of over 65% in size
Summary of the method: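 HLA-B HiBit myoblasts, dexamethasone-free medium + 4 ng/ml IFN-b, 24 h compound, 11-pt 1:3 from 46 uM final. Readout: Nano-Glo HiBiT lytic luminescence after 10 min lysis, RT.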

Chain of Single-stranded DNA cytosine deaminase (Homo sapiens) (Q9GZX7 whole entry, looked up): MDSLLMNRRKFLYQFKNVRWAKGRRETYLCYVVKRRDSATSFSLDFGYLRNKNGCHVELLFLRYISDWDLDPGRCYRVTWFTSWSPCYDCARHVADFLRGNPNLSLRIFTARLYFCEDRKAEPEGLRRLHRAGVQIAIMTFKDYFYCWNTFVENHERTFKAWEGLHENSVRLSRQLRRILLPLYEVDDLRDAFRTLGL

SMILES	Potency [1]	outcome [2]	Potency [3]	Potency [4]	Potency [5]	outcome [6]
CCCCOc1cc(CC2CNC(=O)N2)ccc1OC (stereo not given)	inactive	inactive	inactive	inactive		
O=c1cc(O)cc(/C=C/c2ccc(O)c(O)c2)o1	inactive	inactive			inactive	
Nc1nc2c(nc(Br)n2C2OC3COP(=O)(O)O[C@@H]3C2O)c(=O)[nH]1 (stereo not given in full)	inactive	inactive	inactive	inactive		
OC[C@H]1NC[C@@H](O)[C@@H]1O	inactive	inactive		inactive	inactive	
CNc1ncnc2c1ncn2[C@H]1C[C@H](OP(=O)(O)O)[C@@H](COP(=O)(O)O)O1	inactive	inactive	inactive	inactive	inactive	
CCCCCCC/C=C\CCCCCCCCC(=O)O	inactive	inactive	inactive	inactive	70.8 µM (active)	
CN1CC(O)C(O)C(O)C1CO (stereo not given)	inactive	inactive	inactive	inactive	inactive	
CCN(c1nc(N)c(C(=O)N=C(N)N)nc1Cl)C(C)C	inactive	inactive			inactive	
CNC(=O)c1cc2c(cn1)[nH]c1ccccc12	inactive	inactive	inactive	inactive		
[N-]=[N+]=Nc1ccc(C(=O)CSC[C@H](NC(=O)CC[C@H](N)C(=O)O)C(=O)NCC(=O)O)cc1	inactive	inactive	inactive	inactive		
NC1CCN(O)C1=O (stereo not given)	inactive	inactive	inactive	inactive		
CCN1C(=O)C=CC1=O	inactive	inactive	inactive	inactive		
CN(C)CCCc1cc(C(=O)Nc2ccc(-c3ccncc3)cc2)ccc1O	inactive	inactive	inactive	inactive		
Cc1cccc(C(=O)NCN2CCN(c3ccccc3C#N)CC2)c1	inactive	inactive	inactive	inactive		
NCCCNCCCCNCCCN	inactive	inactive	inactive	inactive	inactive	
CCN(CC)CCOC(=O)c1cc(Cl)c(N)cc1OC	inactive	inactive	inactive	inactive		
COc1ccc(C(=O)NCc2cccnc2)cc1C(=O)NCc1cccnc1	inactive	inactive	inactive	inactive	inactive	
COc1ccc(CCn2nnnc2C2(c3ccc(C)cc3)CC2)cc1	inactive	inactive	inactive	inactive		
OC[C@H]1O[C@H](n2cnc3c(N[C@H]4CCC[C@@H]4O)ncnc32)[C@H](O)[C@@H]1O	inactive	inactive	inactive	inactive	inactive	
CCCCCCCCCCC/C=C\C(C)(C)/C=C\CCCC(=O)O	inactive	inactive	inactive	inactive		
CCc1ccc2c(-c3cccc(Cl)c3)nc(=O)n(CC)c2n1	inactive	inactive	inactive	inactive		
CCOC(=O)C12CC1/C(=N/O)c1ccccc1O2 (stereo not given)	inactive	inactive	inactive	inactive		
O=C(c1ccc2c(c1)OCCO2)N1CCCCC1	inactive	inactive	inactive	inactive		
C=C1C[C@@]23CC[C@H]4[C@@](C)(CCC[C@@]4(C)C(=O)OC4OC(CO)C(O)C(O)C4O)[C@@H]2CC[C@]1(OC1OC(CO)C(O)C(O)C1OC1OC(CO)C(O)C(O)C1O)C3 (stereo not given in full)	inactive	inactive	inactive	inactive		
CN1CCC2(CCN3CCc4c(oc5ccccc45)C3C2)N(C)C1=O (stereo not given)	inactive	inactive	inactive	inactive	inactive	
O=C(O)/C(=C/c1c(C(=O)O)[nH]c2cc(Cl)cc(Cl)c12)c1ccccc1	inactive	inactive	inactive	inactive	inactive	
CC1CNCCN1S(=O)(=O)c1cccc2cnccc12 (stereo not given)	inactive	inactive	inactive	inactive	inactive	
COc1cc(/C=C(\C#N)C(=O)Nc2nnc(C(F)(F)F)s2)ccc1OCc1ccc(C(F)(F)F)cc1C(F)(F)F						inactive
O=c1[nH]c(=O)c2nc3ccccc3nc2[nH]1		inactive	inactive	inactive	inactive	
